Here are results for 14 compounds from PubChem BioAssay.

The source made the active and inactive calls.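 Rule for the calls, unless noted: active = fluorescence slope higher than the sample average by over 3 SD (cut at about -0.22 in these data, passing the limit was not always enough); inactive = the rest.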

A short description of test [1]: inhibitors of TNFa-induced NFkB p65 translocation, primary screen, imaging, HUVEC, MLSMR starter and 10KST1 sets (AID 438;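 active = inhibition above 20% together with a positive visual image hit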;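 note: compound added about 3h40 before a 20 min TNFalpha stimulation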;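 for inhibition: signal is the nuclear over cytoplasmic p65 intensity ratio per well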). Particulars: HUVEC TNFa-induced p65 nuclear translocation; cell count: measured here: nuclei count (cytotoxicity indicator), at 2.08 µM; inhibition: at 2 µM, stronger effect = higher value, 0% TNFa-plus-vehicle, 100% no-TNFa wells.
A short description of test [2]: inhibitors of mutant huntingtin aggregation, primary screen, imaging, exon1htt(103Q)mCFP cells, high-content imaging (AID 483;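 active = visual image review flags a hit and inhibition of aggregation exceeds 20%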;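 note: compound exposure lasted 3 days before fixation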;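 for nuclei count: percent of the per-plate median nuclei count of sample wells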). Particulars: exon1htt(103Q)mCFP cell line, aggregate imaging, at 2 µM; inhibition of aggregation: stronger effect = higher value; nuclei count: measured here: cell count, toxicity.
Test [3] can be described thus: inhibitors of E-selectin induction by TNFa, primary screen, imaging, HUVEC, immunofluorescence, MLSMR starter and 10KST1 sets (AID 487;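 active = visually confirmed hit in the image check and inhibition above 20%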;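 for inhibition: signal is fraction of cell area covered by stained E-selectin grains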;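 for nuclei count: 100% = median nuclei count of all wells on the same plate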). Particulars: HUVEC TNFalpha-induced E-selectin immunofluorescence imaging, at 2 µM; inhibition: stronger effect = higher value; nuclei count: measured here: cell number, toxicity.
Test [4] addresses Voltage-gated potassium channel subunit beta-2 (Rattus norvegicus) (UniProt P62483). The experiment in a line: KvBeta enzyme negative modulators, primary screen, biochemical, NADPH fluorescence (AID 622).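 Note: slope of raw intensity against log time taken from 70 to 1610 s.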 Particulars: recombinant KvBeta, 4-cyanobenzaldehyde reduction, at 10 µM, stronger effect = higher value.
The target is the same in test [5]. The experiment in a line: KvBeta positive modulators, primary screen, biochemical, NADPH fluorescence (AID 623;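 active = NADPH fluorescence slope more negative than the mean of all samples by about 3 SD, 99.7% confidence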;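 note: fluorescence intensity change per second fitted from 20 to 320 s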). Particulars: Recombinant KvBeta, NADPH fluorescence decrease slope, 10 min; at 10 µM; stronger effect = lower value.
In test [6] the target is Alpha-2C adrenergic receptor (Homo sapiens) (UniProt P18825). The experiment in a line: modulators of alpha2C/GIRK thallium flux, primary screen, cell-based, HEK293 alpha2C/GIRK1/2 (AID 624;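 active = fluorescence slope after compound addition differing from the mean of all screened samples at 99.7% confidence, in either direction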;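 note: slope of fluorescence ratio to pre-addition baseline per second over 15 to 24 s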). Conditions: thallium flux BTC fluorescence, at 10 µM, actives lie on both sides.
Test [7] in a line: inhibitors of Sendai virus-induced IRF3 signaling, primary screen, TLR/RLR signaling modifier project, cell-based, Sendai virus stimulus, luciferase, 10K MLSCN set (AID 602276;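 active = inhibition at or above 50% at 10 µM; inactive = inhibition below 50%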;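 note: firefly luciferase from ISG56 promoter only with Renilla not read in this screen; 0% = Sendai virus plus DMSO and 100% = medium plus DMSO without virus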). Particulars: HEK293 RL24 IRF3 luciferase reporter, at 10 µM, stronger effect = higher value. (A reporter such as luciferase makes a cellular process visible.)
Test [8] is described as follows: inhibitors of poly I:C-induced TLR3 signaling, primary screen, cell-based, poly I:C stimulus, luciferase, 10K MLSCN set (AID 602277;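 active = inhibition of the reporter signal at or above 50%; inactive = inhibition below 50%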). Conditions: HEK293-TLR3 RL24 IRF3 luciferase reporter, at 10 µM, stronger effect = higher value.

Chain of Alpha-2C adrenergic receptor (Homo sapiens) (P18825 whole entry, looked up): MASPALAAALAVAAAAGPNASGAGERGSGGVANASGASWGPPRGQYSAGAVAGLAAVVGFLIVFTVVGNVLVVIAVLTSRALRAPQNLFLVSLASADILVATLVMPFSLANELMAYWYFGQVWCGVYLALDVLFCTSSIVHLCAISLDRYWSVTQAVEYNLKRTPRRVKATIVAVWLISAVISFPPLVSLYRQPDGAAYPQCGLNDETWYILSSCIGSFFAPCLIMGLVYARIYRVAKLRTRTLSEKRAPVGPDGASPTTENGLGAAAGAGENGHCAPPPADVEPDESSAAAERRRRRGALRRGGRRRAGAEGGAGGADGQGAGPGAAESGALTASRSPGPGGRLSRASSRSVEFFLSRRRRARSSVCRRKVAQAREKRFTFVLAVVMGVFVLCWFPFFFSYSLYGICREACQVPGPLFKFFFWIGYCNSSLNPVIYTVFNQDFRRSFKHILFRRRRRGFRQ
Chain of Voltage-gated potassium channel subunit beta-2 (Rattus norvegicus) (P62483 whole entry, looked up): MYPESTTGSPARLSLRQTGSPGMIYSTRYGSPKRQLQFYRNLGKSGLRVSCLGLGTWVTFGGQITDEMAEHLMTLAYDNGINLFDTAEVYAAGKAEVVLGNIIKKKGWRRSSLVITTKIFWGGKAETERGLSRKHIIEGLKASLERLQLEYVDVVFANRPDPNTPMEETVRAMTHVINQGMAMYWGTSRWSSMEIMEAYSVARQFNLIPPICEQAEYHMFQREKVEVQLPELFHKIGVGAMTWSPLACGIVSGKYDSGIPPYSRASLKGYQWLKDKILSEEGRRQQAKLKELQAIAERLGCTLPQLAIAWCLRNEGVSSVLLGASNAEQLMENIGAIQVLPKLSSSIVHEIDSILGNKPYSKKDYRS

By inhibition is commonly meant the change of the read-out against control, counted positive when it falls. For `CN1CCN(C(c2cccc(C(F)(F)F)c2)c2nnnn2C(C)(C)C)CC1` (centres undefined), the cell count in test [1] amounted to 337. In addition, the inhibition in test [1] is -6% (inactive); in test [3], -68.4% (inactive); in test [7] it was 19.1% (inactive); in test [8], 22.7% (inactive). The inhibition of aggregation in test [2] was 32.7% (inactive). The nuclei count in test [2] was 73.7%; in test [3], 94.8%. Besides, in test [4], the fluorescence slope was -0.591 (inactive). Further, the NADPH fluorescence slope in test [5] is -2.7e-05 (inactive). Besides, in test [6], the slope was 0.00442 (inactive).

Turning to `CCN(C1CCCCC1)S(=O)(=O)c1ccc(OC)c(C)c1`, in test [1], the cell count stood at 862. Besides, the inhibition was -3.6% (inactive) in test [1], -104% (inactive) in test [3], -0.395% (inactive) in test [7] and 28.2% (inactive) in test [8]. In addition, the inhibition of aggregation in test [2] was 9.9% (inactive). Moreover, the nuclei count in test [2] amounted to 98.1%; in test [3] it was 128%. Further, the fluorescence slope in test [4] was -0.498 (inactive). Further, the NADPH fluorescence slope in test [5] was -2.3e-05 (inactive). In addition, the slope in test [6] is 0.00415 (inactive).

Consider `CC(=O)NC(CCS(C)(=O)=O)C(=O)Nc1cc(C)on1` (centres undefined), for which the cell count in test [1] amounted to 676. Moreover, the inhibition in test [1] is -2.9% (inactive); in test [3], -36.9% (inactive); in test [7], 25.9% (inactive); in test [8], 7.35% (inactive). The inhibition of aggregation in test [2] is 26.2% (inactive). The nuclei count stood at 62.5% in test [2] and 114% in test [3]. Moreover, the fluorescence slope in test [4] was -0.533 (inactive). For the same compound, the NADPH fluorescence slope in test [5] is 2.6e-05 (inactive). Moreover, the slope in test [6] was 0.00682 (inactive).

Consider `CS(=O)(=O)N1CCCC(C(=O)NCCCN2CCC(Cc3ccccc3)CC2)C1` (centres undefined), for which, in test [1], the cell count worked out at 679. Also, the inhibition in test [1] is -2% (inactive); in test [3], -139% (inactive); in test [7], -7.21% (inactive); in test [8], -4.47% (inactive). In addition, the inhibition of aggregation in test [2] was 15.3% (inactive). The nuclei count in test [2] is 89.6%; in test [3] it was 111%. The fluorescence slope in test [4] was -0.602 (inactive). Besides, in test [5], the NADPH fluorescence slope is 2e-05 (inactive). Besides, the slope in test [6] is 0.00628 (inactive).

Consider `O=C(CN(Cc1ccc2c(c1)OCO2)C(=O)CNS(=O)(=O)c1ccccc1)NCc1ccco1`, for which the cell count in test [1] turned out to be 869. Besides, the inhibition in test [1] is 9% (inactive); in test [3], -3.6% (inactive); in test [7] it was 15.7% (inactive); in test [8], 36.2% (inactive). Also, the inhibition of aggregation in test [2] was -9.2% (inactive). Moreover, the nuclei count stood at 108% in test [2] and 98.7% in test [3]. Also, in test [4], the fluorescence slope is -0.356 (inactive). Besides, in test [5], the NADPH fluorescence slope is 8e-07 (inactive). The slope in test [6] is 0.00553 (inactive).

Regarding `COc1ccc(-c2nnc(-c3ccc(N)cc3)o2)cc1`, the cell count in test [1] worked out at 332. The inhibition was 5.5% (inactive) in test [1], -145% (inactive) in test [3], -34.1% (inactive) in test [7] and -82.2% (inactive) in test [8]. Further, in test [2], the inhibition of aggregation was 9.6% (inactive). Besides, the nuclei count was 111% in test [2] and 124% in test [3]. Moreover, the fluorescence slope in test [4] was -0.0553 (active). The NADPH fluorescence slope in test [5] was -2.2e-05 (inactive). Besides, in test [6], the slope is 0.00409 (inactive).

Consider `CCOC(=O)c1cc2c(=O)n3ccccc3nc2n(CCCOC)c1=NC(C)=O`, for which the cell count in test [1] amounted to 657. Moreover, the inhibition in test [1] was 11.2% (inactive); in test [3] it was -33.6% (inactive); in test [7], 1.75% (inactive); in test [8], 9.93% (inactive). In test [2], the inhibition of aggregation was 21.5% (inactive). Also, the results for the nuclei count in test [2] and in test [3] were 94.4% and 82.5%, respectively. For the same compound, the fluorescence slope in test [4] is -0.133 (active). In test [5], the NADPH fluorescence slope is 1.2e-05 (inactive). For the same compound, the slope in test [6] was 0.00482 (inactive).

Regarding `CC(=O)NC(Cc1ccc(C)cc1)C(=O)NC1CCN(C(=O)c2cnccn2)CC1` (centres undefined), in test [1], the cell count was 740. In addition, the inhibition in test [1] was -1% (inactive); in test [3], -42% (inactive); in test [7], 13.8% (inactive); in test [8], 9.87% (inactive). For the same compound, the inhibition of aggregation in test [2] is 22.2% (inactive). Besides, the nuclei count in test [2] was determined as 130%; in test [3], 117%. Also, the fluorescence slope in test [4] was -0.421 (inactive). Besides, the NADPH fluorescence slope in test [5] is -1.5e-05 (inactive). Also, the slope in test [6] was 0.00511 (inactive).

For the compound `c1cnc2c(SCc3ccc(-c4nnco4)cc3)cccc2c1`, the cell count in test [1] was found to be 431. Also, the inhibition is 11.7% (inactive) in test [1], -23.1% (inactive) in test [3], -53.9% (inactive) in test [7] and -92.3% (inactive) in test [8]. In test [2], the inhibition of aggregation is -3.7% (inactive). Further, the figures for the nuclei count in test [2] and in test [3] were 100% and 107%, respectively. Moreover, the fluorescence slope in test [4] is -0.586 (inactive). The NADPH fluorescence slope in test [5] is -4.6e-06 (inactive). Also, the slope in test [6] is 0.00482 (inactive).

For the compound `COc1ccc(OC)c(C(=O)COC(=O)c2cc(C)oc2C)c1`, the cell count in test [1] came out at 747. The inhibition is -9.6% (inactive) in test [1], -2.3% (inactive) in test [3], 6.43% (inactive) in test [7] and -0.082% (inactive) in test [8]. Further, the inhibition of aggregation in test [2] was 38.1% (inactive). Also, the nuclei count in test [2] was found to be 103%; in test [3] it was 114%. The fluorescence slope in test [4] was -0.361 (inactive). For the same compound, in test [5], the NADPH fluorescence slope was 2.4e-05 (inactive). For the same compound, the slope in test [6] is 0.00558 (inactive).

Turning to `COc1ccccc1N1CC(O)=C(c2nc3ccccc3c(=O)[nH]2)C1=N`, in test [1], the cell count is 399. Further, the inhibition in test [1] is 1.4% (inactive); in test [3] it was -73.7% (inactive); in test [7] it was 11.7% (inactive); in test [8], 28.7% (inactive). In test [2], the inhibition of aggregation is 22.7% (inactive). Further, the nuclei count was found to be 62.7% in test [2] and 126% in test [3]. Besides, the fluorescence slope in test [4] is -0.546 (inactive). Moreover, the NADPH fluorescence slope in test [5] is -3.6e-05 (inactive). The slope in test [6] was 0.00655 (inactive).

Take `COc1ccc(OC)c(NC(=O)c2nnn(Cc3ccc(Br)cc3F)c2N)c1`: the cell count in test [1] was determined as 777. In addition, the inhibition was 0.6% (inactive) in test [1], -25.4% (inactive) in test [3], 1.6% (inactive) in test [7] and 5.74% (inactive) in test [8]. The inhibition of aggregation in test [2] was 20.9% (inactive). The nuclei count was determined as 99.3% in test [2] and 116% in test [3]. Also, the fluorescence slope in test [4] was -0.525 (inactive). Also, in test [5], the NADPH fluorescence slope was -1.8e-05 (inactive). Further, the slope in test [6] is 0.00503 (inactive).

Turning to `CCCCn1cnc2c1c(=O)n(C)c(=O)n2C`, in test [1], the cell count worked out at 797. In addition, the inhibition in test [1] was -7.5% (inactive); in test [3], -35.5% (inactive); in test [7] it was -11.6% (inactive); in test [8], -3.57% (inactive). The inhibition of aggregation in test [2] was 25.6% (inactive). For the same compound, the nuclei count in test [2] was 101%; in test [3], 119%. In test [4], the fluorescence slope is -0.374 (inactive). In test [5], the NADPH fluorescence slope is -1.9e-05 (inactive). The slope in test [6] is 0.00541 (inactive).

As for `O=C1NC(c2cccnc2)C(C(=O)c2cccs2)C(O)(C(F)(F)F)N1` (centres undefined), the cell count in test [1] is 506. Besides, the inhibition was -0.3% (inactive) in test [1], 40.4% (inactive) in test [3], -6.6% (inactive) in test [7] and -5.31% (inactive) in test [8]. In addition, the inhibition of aggregation in test [2] is 5% (inactive). The nuclei count in test [2] was 104%; in test [3], 119%. The fluorescence slope in test [4] was -0.363 (inactive). Besides, the NADPH fluorescence slope in test [5] is -3.5e-05 (inactive). Further, the slope in test [6] is 0.00436 (inactive).
